Beta cell apopt = beta cell apoptosis inhibition; INS-1E cytokine-induced death, ATP luminescence, 48 h; percent of positive-control rescue, neutral wells zero; protection from apoptosis, % (no concentration beside the values); 300,000 compounds, 0.8% hits; AID 435005;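 active means Every replicate reaches about 75%, or at least half do and their mean reaches it too, limit read from the data; inconclusive means At least half of replicates reach the limit but their mean does not; inactive means Under half of replicates reach the limit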;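 further: higher means more ATP so stronger rescue from cytokine killing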
Bfl-1 A1 inh = inhibitors of the anti-apoptotic protein A1, read as caspase activation. MEF A1-2A-BIM cells, Caspase-Glo 3/7 luminescence, 3 h; percent of clofoctol response, vehicle zero. caspase activation, % (concentration not given with the values). AID 2462. 330,000 compounds, 0.066% hits;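 active means over half of replicate activation scores above 10%, or exactly half above 10 with the replicate mean above 10; inconclusive means replicate mean below 10 yet half the replicates above 10; inactive means over half of replicates below 10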
Jurkat NFkB inh = lowers PMA/ionomycin-induced NF-kB signal in Jurkat cells; PMA/ionomycin-induced NF-kB luciferase reporter, luminescence; inhibition, % at 4 µM; 330,000 compounds, 0.53% hits; in the data active means inhibition above about 50%
NTR1 ag = activates human neurotensin receptor 1; P30989; 330,000 compounds, 0.17% hits; activation, % at 20 µM; NTR1-U2OS beta-arrestin-GFP spot imaging, agonist mode;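 active means activation at or above 40% of the spot to cytoplasm intensity ratio, with at least 20 cells analyzed; inconclusive means wells under 20 cells, flagged as cytotoxic or low count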
Target sequence (P30989 whole entry, looked up): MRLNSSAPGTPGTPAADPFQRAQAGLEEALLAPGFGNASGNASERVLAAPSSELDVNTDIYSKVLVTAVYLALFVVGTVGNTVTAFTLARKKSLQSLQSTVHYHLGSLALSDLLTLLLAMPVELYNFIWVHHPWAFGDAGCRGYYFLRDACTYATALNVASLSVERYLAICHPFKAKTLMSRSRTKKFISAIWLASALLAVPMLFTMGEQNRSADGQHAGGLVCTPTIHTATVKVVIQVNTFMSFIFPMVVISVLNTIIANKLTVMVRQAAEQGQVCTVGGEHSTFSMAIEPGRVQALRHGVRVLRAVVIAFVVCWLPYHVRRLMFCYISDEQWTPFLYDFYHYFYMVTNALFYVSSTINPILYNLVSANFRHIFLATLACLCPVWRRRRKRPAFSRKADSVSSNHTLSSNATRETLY
Mdm2 MdmX PPI = inhibitors of human Mdm2/MdmX interaction. O15151+Q00987. SaOS-2 split-luciferase Mdm2/MdmX complementation, luminescence. inhibition, % at 8 µM. 330,000 compounds, 3% hits;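 active means inhibition of at least 50% at 8 µM in the primary screen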
697 NFkB inh = lowers PMA/ionomycin-induced NF-kB signal in 697 B cells; inhibition, % at 4 µM; 697 B-cell NF-kB luciferase reporter, 16 h; AID 435022; 330,000 compounds, 0.33% hits; in the data active means inhibition above about 35%
Jurkat NFkB conf = lowers PMA/ionomycin-induced NF-kB signal in Jurkat cells; shares compounds with Jurkat NFkB inh; Jurkat NF-kB luciferase, 16 h; inhibition, % at 4 µM; 2,700 compounds, 27% hits;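 active means inhibition reaching about 45% at 4 µM in either replicate, limit read from the data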
697 NFkB conf = inhibitors of the PMA/ionomycin-induced NF-kB reporter in 697 B cells, retest; shares compounds with 697 NFkB inh; 697 B-cell NF-kB luciferase, 16 h; inhibition, % at 4 µM; 2,000 compounds, 35% hits; in the data active means inhibition mostly above about 28%, no sharp cut-off; inactive means mostly below about 22%
Mdm2 MdmX conf = confirmation of human Mdm2/MdmX interaction inhibitors. shares compounds with Mdm2 MdmX PPI. 10,000 compounds, 55% hits. Mdm2-MdmX binding, luminescent assay. AID 489028. inhibition, % at 8 µM; in the data active means inhibition above about 40%
Full FLuc ctr = inhibits full-length luciferase, flagging false Mdm2/MdmX hits; inhibition, % at 8 µM; SaOS-2 full-length luciferase counterscreen, luminescence; 6,200 compounds, 77% hits; shares compounds with Mdm2 MdmX PPI;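 active means mean inhibition at 8 µM reaching about 37%, which flags the compound as non-specific, limit read from the data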;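 further: p53-null SaOS-2 cells with luciferase driven by a doxycycline-inducible promoter; compound on cells about two nights before reading with doxycycline added after day one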
Hits are given with their value; – = inactive; ? = inconclusive; · = not tested or not shown. Shown are actives, neighbours in structure and some others; about 3.8% of the full set was active somewhere.

SMILES	Beta cell apopt	Bfl-1 A1 inh	Jurkat NFkB inh	NTR1 ag	Mdm2 MdmX PPI	697 NFkB inh	Jurkat NFkB conf	Mdm2 MdmX conf	Full FLuc ctr	others
CCOC(=O)c1c2c(n(C)c1C)C(=O)C(=O)c1ccc(Br)cc1-2	–	–	52	–	95	–	–	98	48
Cn1c(=O)[nH]c(=O)c2c1nc(CN1CCN(c3cccc(Cl)c3)CC1)n2Cc1ccccc1Cl	·	–	56.9	–	72.7	–	–	51.1	58.6
O=C(N/N=C/c1ccccc1Cl)c1[nH]c2ccc(Br)cc2c1-c1ccccc1	–	–	63.7	–	88.6	–	54.2	75.0	106.2
COCCNC(=O)c1noc2c1CCc1cc(OC)ccc1-2	–	–	–	–	–	–	·	·	·
CCOC(=O)c1sc(NC(=O)Nc2ccccc2F)nc1C	–	–	–	–	–	–	·	·	·	697 NFkB conf=–
Cc1cccc(-c2cc3c(N=O)c4ccccc4c-3n[nH]2)c1	–	–	–	–	–	–	–	·	·	697 NFkB conf=–
Cc1ccccc1S(=O)(=O)Cc1ccc(C(=O)N2CCN(c3cccc(C)c3C)CC2)o1	–	–	51	–	57	–	–	68	50
O=C(NCc1cccs1)C1CCN(c2ccc(S(=O)(=O)N3CCOCC3)cc2Cl)CC1	–	–	76	–	63	–	54	43	91
O=C1c2cccc3cc([N+](=O)[O-])cc(c23)C(=O)N1CCN1CCCC1	·	·	86	–	90	–	57	96	53
COc1ccc(C(C(=O)NC2CCCCC2)N(C(=O)CCl)c2ccc(OC)cc2)cc1 (stereo not given)	–	–	93	–	100	98	–	100	50	697 NFkB conf=80
C=C(C)COc1ccc(-c2n[nH]c(C)c2Oc2ccccc2OC)c(O)c1	–	–	–	–	–	–	·	·	·
CCOc1ccc2nc(NC(=O)Nc3cccs3)sc2c1	·	–	–	–	–	–	–	·	·
O=C(NCCc1ccc(Cl)cc1)c1ccc2c(c1)OCCO2	·	–	–	–	–	–	–	·	·
CC(C)(C)c1ccc(C(=O)N/C(N)=N/c2nc3ccccc3o2)cc1	–	–	–	–	–	–	·	·	·
CC(=O)Nc1ccc(S(=O)(=O)N2CCCc3ccccc32)cc1	–	–	63	–	58	–	–	59	51
Cc1ccc(C(=O)NN(C)c2nc3ccccc3nc2C(F)(F)F)cc1	·	–	55.7	–	69.9	–	–	53.7	61.4
Cc1ccc(NC(=S)c2nc3ccccc3s2)cc1	–	–	–	–	–	–	·	·	·	697 NFkB conf=–
Cc1ccc(C(=O)c2cc([N+](=O)[O-])ccc2N2CCCCC2)c(C)c1	–	–	66	–	55	–	55	67	125
Cc1c(C(=O)OCC(C)C)[nH]c2c1C(=O)CC(c1ccco1)C2 (stereo not given)	–	–	64.8	–	75.1	–	–	54.3	76.6
O=S(=O)(c1ccc(Cl)cc1)N1CCN(C(=S)NCC2CCCO2)CC1 (stereo not given)	–	–	–	–	–	–	·	·	·
C=CCOC(=O)c1[nH]c2c(c1C)C(=O)CC(c1ccco1)C2 (stereo not given)	–	–	73.5	–	63.3	–	50.0	55.5	86.2
CC(C)(C)Nc1ncnc2c1cnn2-c1ccccc1	–	–	–	–	–	–	–	·	·
CCOc1ccc(-c2cc(CCCC(=O)Nc3cccc(OC)c3)no2)cc1	–	–	55.7	–	53.9	48.3	60.6	44.9	61.0	697 NFkB conf=48.2
COc1cccc(N2C(=O)C3CCCN3C2=S)c1 (stereo not given)	·	–	–	–	–	–	·	·	·
Cc1ccc(N(C)S(=O)(=O)c2ccc(-c3cc(C)no3)s2)cc1	–	–	51	–	54	–	–	55	59
SMILES	Beta cell apopt	Bfl-1 A1 inh	Jurkat NFkB inh	NTR1 ag	Mdm2 MdmX PPI	697 NFkB inh	Jurkat NFkB conf	Mdm2 MdmX conf	Full FLuc ctr	others
CCOC(=O)c1[nH]c(C)c(C(=O)Nc2cc(Cl)ccc2C)c1C	–	–	68.7	–	66.0	–	56.1	71.8	85.0
Cc1ccc(CN=C2Nc3ccccc3CS2)cc1	–	–	–	–	–	–	–	·	·
CCOC(=O)c1[nH]c(C)c(C(=O)Nc2ccccc2C)c1C	–	–	52.7	–	55.7	–	–	62.1	49.5
O=c1oc(C2(O)CCCCC2)cc2ccc(-c3ccc4[nH]ccc4c3)cc12	–	–	–	–	81	–	–	61	41	697 NFkB conf=–
CCC(CC)C(=O)Nc1nnc(CCc2ccccc2)s1	–	–	–	–	–	–	·	·	·
CCOC(=O)c1ccc2c(c1)nc(-c1ccccn1)n2CC	–	–	–	–	–	–	–	·	·
CCCOCCOC(=O)c1[nH]c2c(c1C)C(=O)CC(c1cc(OC)ccc1OC)C2 (stereo not given)	–	–	71.7	–	59.4	–	–	52.1	83.2
CC(=O)N1CCc2cc(S(=O)(=O)CCC(=O)N(C)Cc3ccco3)ccc21	–	–	–	–	–	–	·	·	·
COc1ccc(Cl)cc1C(=O)O/N=C(\N)c1ccccn1	–	–	–	–	–	–	·	·	·
Cc1ccnc(NC(=O)c2sc3ccccc3c2Cl)c1	–	–	–	–	–	–	–	·	·	697 NFkB conf=–
C=CCN1C(=O)C(CC(=O)NCC)SC1=Nc1ccccc1CC (stereo not given)	–	–	–	–	–	–	·	·	·
CCN(CC)CCN(C(=O)c1ccc(S(=O)(=O)N(C)C2CCCCC2)cc1)c1nc2c(C)cccc2s1	–	–	–	–	–	–	·	·	·
COc1ccc(S(=O)Cc2ccc(C(=O)N3CCN(c4cccc(C)c4C)CC3)o2)cc1 (stereo not given)	–	–	51	–	50	–	–	55	36
CSc1nc(Oc2ccc3ccccc3c2)c2sccc2n1	–	–	63.9	–	54.6	–	–	66.5	42.6
C(=C\c1ccccc1)/CSc1nnc(-c2ccccn2)n1Cc1ccco1	–	–	50	–	59	–	–	49	87
CC(/C=N/NC(=O)c1nnn(-c2nonc2N)c1CN1CCCCC1)c1ccccc1 (stereo not given)	–	–	–	–	–	–	·	·	·
O=[N+]([O-])c1ccc(N=Nc2ccc(O)cc2O)cc1	–	–	58.8	–	97.6	63.2	–	56.3	–	697 NFkB conf=–
